# Shown are actives, neighbours in structure and some others; about 4.3% of the full set was active somewhere.
# HSF1 activator = increases HSF-1 driven luciferase reporter signal; NIH3T3-HGL HSF-1 luciferase reporter, MG132, 8 h; 100% = twice DMSO control signal; activation, % at 9 µM; hit rate 1.7% among 300,000;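 active = mean replicate activation of at least 50% with a set share of replicates each reaching 50%; inconclusive = only one of those two conditions met; inactive = mean below 50% and too few replicates reaching it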;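 also: 0% = median of the neutral control wells and 100% = twice that signal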
# Wnt bcat act = activators of Wnt/beta-catenin signaling; hit rate 1.2% among 300,000; activation, % at 9.35 µM; Wnt/beta-catenin reporter cell assay, activator, plate reader; in the data active = activation above about 30%, passing the limit was not always enough; inconclusive = no clear call, values can overlap the other calls;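 also: 0% = neutral control wells and 100% = positive control wells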
# MITF TRPM1 HTS = activators of MITF-driven TRPM1 promoter activity in SK-MEL-5 cells. hit rate 0.75% among 300,000. activation, % at 12.5 µM. SK-MEL-5 TRPM1-promoter luciferase, 24 h; % of positive control, neutral wells = 0;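 active = mean activation of at least 80% with every replicate also reaching 80%; inconclusive = mean reaches 80% but some replicate falls short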;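 also: 0% = neutral control wells and 100% = parthenolide positive control wells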
# esBAF inh = blocks esBAF chromatin remodeling in mouse ES cells. Bmi1-luciferase knock-in reporter, 24 h; 100% = twice the neutral-well signal. reporter increase, % at 12.5 µM. hit rate 2% among 350,000. AID 602393; in the data active = activation above about 40%; inconclusive = no clear call, values can overlap the other calls;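 also: 0% = median of the plate's neutral control wells and 100% = double that signal; a rise in the Bmi1 reporter signal indicates esBAF inhibition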
# SMARCA2 act = SMARCA2 function activation, primary screen. MG213 cells, MMTV-luciferase reporter, dexamethasone, overnight. hit rate 1% among 370,000. activation, % at 9.1 µM; in the data active = activation above about 7.8%;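 also: 0% = vehicle wells and 100% = reference activator wells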
# HSF1 inhib = HSF1 inhibition | NIH3T3-HGL HSE-luciferase, MG132-induced, luminescence 8 h; hits give low values | hit rate 0.77% among 300,000 | AID 2098 | activity change, negative = inhibition, % at 7.5 µM (by protocol);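 active = more than half of replicate wells show activity change below -50%, luminescence cut by over half; inconclusive = some wells, but at most half, below -50%; inactive = no replicate well below -50%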;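 also: luciferase reports HSF-1 transcriptional activity via heat shock element; 0% = median of DMSO wells and -100% = zero luminescence signal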
# * marks the source's active call; other numbers are inactive results; ? = inconclusive; · = not tested or not shown.
SMILES,HSF1 activator,Wnt bcat act,MITF TRPM1 HTS,esBAF inh,SMARCA2 act,HSF1 inhib
O=C1C2C3C=CC(C4CC34)C2C(=O)N1/N=C/c1c[nH]c2ccccc12 (centres undefined),-6,11,-1,57*,-2,8
CN1CCN(C(=O)c2ccccc2-c2nc(-c3ccccc3)no2)CC1,·,-1,5,48*,5,·
Cc1ccnc(Nc2nc(-c3ccc(F)cc3)cs2)c1,80*,0,·,36,1,44
O=C(CCS(=O)(=O)c1cc2c(cc1Cl)NC(=O)CO2)NCCc1ccccc1,-11,-1,5,3,0,-6
CCCNC(=O)C[C@@H]1CC[C@H]2[C@H](COc3ccc(NC(=O)C4CCOCC4)cc3C(=O)N2C)O1,·,·,·,-1,·,·
C[C@H]1CN([C@@H](C)CO)C(=O)c2cc(-c3ccc(C(=O)N(C)C)cc3)cnc2O[C@H]1CN(C)C(=O)c1ccncc1,·,·,·,-3,·,·
OCCN1CCN(c2nc(-c3ccccc3)c3cc(Cl)ccc3n2)CC1,-5,-2,9,-21,2,-1
Cc1ccc(CNC(=O)c2ccc3nc4[nH]c5ccccc5c4nc3c2)cc1,-77,21,·,·,2,-76*
Cc1cc(Br)ccc1OCC(=O)NNC(=O)CCc1ccccc1,-2,1,·,3,-2,-2
CO[C@H]1CC[C@@H]2CCN(C)C(=O)[C@@H](C)CN(C)C(=O)c3cccc(C#N)c3OC[C@H]1O2,·,·,·,-5,·,·
Nc1nc(CCl)nc(Nc2cccc3ccccc23)n1,-79,2,·,·,-12,-77*
CCn1c(-c2ccsc2)nc2c1c(=O)[nH]c(=O)n2Cc1ccccc1,56*,-6,·,4,0,22
Cn1c(NC(=O)CCC2CCCCC2)cc(=O)n(C)c1=O,55*,-2,?,24,1,36
Cn1cc([N+](=O)[O-])c(C(=O)Nc2nccs2)n1,77*,3,-15,·,-2,49
Cc1ccc(C(=O)Nc2ccc3c(c2)OCCO3)cc1,-6,1,·,-61,2,-3
O=C(O)c1cccc(COc2ccc3c(c2)CCC3)c1,-82,-8,-95,·,1,-79*
Cc1ccc(-n2cc(-c3ccccc3)[nH]c2=O)cc1F,·,0,113*,50*,4,·
Cc1noc(C)c1NC(=O)Nc1ccc2c(c1)CC(=O)N([C@@H](C)CO)C[C@H](C)[C@H](CN(C)S(=O)(=O)c1ccc(Cl)cc1)O2,·,·,·,-2,·,·
Cc1ccc(N2CCN(C(=O)c3cc(COc4c(C)cccc4C)on3)CC2)c(C)c1,-17,1,5,0,-1,0
CCOC(=O)N1CCN(CC(O)COC2CC(C)CC(C)(C)C2)CC1 (centres undefined),-88,·,2,4,0,-84*
O=C(CN1CCOCC1)NCC[C@H]1CC[C@H](NC(=O)Nc2ccc(C(F)(F)F)cc2)[C@@H](CO)O1,·,·,·,-1,·,·
O=c1cc(-c2ccccc2)c2ccc(O)cc2o1,-58,-1,5,·,-1,-51*
COc1cccc(Nc2ncnc3sc(C)cc23)c1,69*,10,55,66*,4,33
COc1ccc(NC(=O)N(C)C[C@@H]2OCc3cn(nn3)CCCC(=O)N([C@@H](C)CO)C[C@@H]2C)c(OC)c1,·,·,·,-1,·,·
COCC#Cc1cnc2c(c1)C(=O)N([C@@H](C)CO)C[C@@H](C)[C@@H](CN(C)C(=O)c1ccc3c(c1)OCO3)O2,·,·,·,1,·,·
SMILES,HSF1 activator,Wnt bcat act,MITF TRPM1 HTS,esBAF inh,SMARCA2 act,HSF1 inhib
O=C(Nc1ccc(F)cc1)Nc1ccc(N2CCOCC2)c2nonc12,26,14,94*,·,2,12
O=C(CCN1CCCCC1)NCC[C@H]1CC[C@H](NS(=O)(=O)c2cccc(Cl)c2)[C@@H](CO)O1,·,·,·,-1,·,·
Cc1cccnc1NC(=O)c1cc2c(=O)oc3ccccc3c2s1,2,-8,4,·,-1,-10
CCN(CC)C(=S)SCC(=O)c1ccccc1,45,·,·,55*,5,19
Cc1ccccc1S(=O)(=O)c1cc2ccccc2nc1N,24,-1,-13,4,-2,7
COc1ccc(NC(=O)Nc2ccc3c(c2)CC(=O)N([C@@H](C)CO)C[C@@H](C)[C@H](CN(C)C)O3)cc1,·,·,·,-1,·,·
CN(C)c1ccc(C(O)c2cc3ccccc3s2)cc1 (centres undefined),·,-2,18,52*,-1,·
O=C(CCN1CCCCC1)N[C@H]1CC[C@H](CCn2cc(-c3cccc(F)c3)nn2)O[C@H]1CO,·,·,·,-2,·,·
c1csc(-c2ccc3ccccc3n2)c1,31,20,59,43*,5,22
C[C@H](CO)N1C[C@H](C)[C@@H](CN(C)C(=O)CCC(F)(F)F)OCc2ccccc2-c2ccccc2C1=O,·,·,·,-3,·,·
O=C(O)c1ccc(NC(=S)NC(=O)c2ccc3ccccc3c2)cc1,27,18,2,41*,5,16
O=C(c1cccnc1)N1CC[C@@H]2[C@@H](CO)Nc3ccc(C4=CCCCC4)cc3[C@@H]21,·,·,·,2,·,·
COc1ccc(C2CC(=O)c3cc(OC)ccc3O2)cc1 (centres undefined),·,-1,45,52*,0,·
Cc1nc2ccc(S(=O)(=O)Nc3cc(-c4nc5cccnc5s4)ccc3C)cc2s1,-4,18,·,61*,1,6
O=C(COc1ccccc1[N+](=O)[O-])Nc1ccc(Br)cc1,·,48*,80,·,6,·
CC(C)NC(=O)N1CCCN(c2nc3ccc(Cl)cc3s2)CC1,13,31*,19,35,-9,0
C=CCN1C(=O)/C(=C\c2ccc(Cl)cc2)N=C1SCC(=O)NCCC,5,1,10,-9,0,1
COC(=O)C1CCN(C(=O)C2CC(=O)N(c3ccc(C)c(Cl)c3)C2)CC1 (centres undefined),·,17,47,56*,-1,·
Cc1ccc2nc(-c3ccc(NS(=O)(=O)c4c(C)n(C)c(=O)n(C)c4=O)cc3)sc2c1,-29,48*,?,·,6,-19
CC(=O)/C(=N\Nc1ccccc1Cl)Sc1cccc2cccnc12,143*,·,-6,·,-2,131
O=C(Nc1ccc2c(c1)CCC2)c1cc(F)cc(F)c1,·,1,83*,47*,3,·
CN(C)c1ccc(C(=O)N=c2sccn2C)cc1[N+](=O)[O-],43,-4,70,56*,1,28
CN(C)C(=O)C[C@@H]1CC[C@@H]2[C@H](COC[C@@H](O)CN2Cc2ccc(C(F)(F)F)cc2)O1,·,·,·,12,·,·
O=C(C[C@@H]1C=C[C@H](NS(=O)(=O)c2ccc(F)cc2)[C@@H](CO)O1)NC1CCC1,·,·,·,0,·,·
O=C(Nc1ccccc1F)Nc1ccccc1N1CCCCC1,2,47*,0,5,-7,7
O=C(c1cc(-c2ccc(O)cc2)on1)N1CCc2ccccc2C1,47,2,21,22,-1,38
COc1cc(C)ccc1OCCCOc1ccccc1Br,27,10,60,52*,6,20
O=S(=O)(N[C@H]1CC[C@@H](CCn2cc(-c3cccnc3)nn2)O[C@H]1CO)c1ccc(F)cc1,·,·,·,4,·,·
C=CCSC1=C(C#N)C(c2cccc(OC)c2)CC(=O)N1 (centres undefined),51*,0,-4,0,0,8

# Assay outcomes (PubChem BioAssay)
